ALDH1A1 block: ALDH1A1 (human) enzyme inhibition | Purified ALDH1A1, NADH fluorescence, propionaldehyde substrate | Potency, µM (doses to about 75.3 µM), usual class: inhibitors | actives 7.3% (n = 220,000) | AID 1030
HTT ATP protect: Huntington cell model cytoprotection by ATP luminescence. PC12 HTT-Q103 induced, cytoprotection, ATP luminescence, 40 h. Potency, µM (titrated, usually from 56.4 µM), most hits filed as activators. actives 0.14% (n = 230,000). AID 1471; active means well fitted curve in the direction sought with a large enough effect; inconclusive means small, poorly fitted or top-dose-only effect, or another doubt; inactive means no such curve, though single readings can be large; an effect the other way counts as inactive or inconclusive; further: nearly all actives have a fitted effect of over 45% in size
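Quantitative HTS on tebufenozide-induced (100 nM) PC12 cells expressing HTTQ103 exon 1–GFP; compounds tested as a concentration series; survival measured via cellular ATP.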
HPGD inh: HPGD (human) dehydrogenase inhibition; AID 894; actives 4.3% (n = 150,000); purified HPGD, NADH fluorescence kinetic, PGE2 substrate; Potency, µM, hits mostly inhibitors
Target sequence (P15428 whole entry, looked up): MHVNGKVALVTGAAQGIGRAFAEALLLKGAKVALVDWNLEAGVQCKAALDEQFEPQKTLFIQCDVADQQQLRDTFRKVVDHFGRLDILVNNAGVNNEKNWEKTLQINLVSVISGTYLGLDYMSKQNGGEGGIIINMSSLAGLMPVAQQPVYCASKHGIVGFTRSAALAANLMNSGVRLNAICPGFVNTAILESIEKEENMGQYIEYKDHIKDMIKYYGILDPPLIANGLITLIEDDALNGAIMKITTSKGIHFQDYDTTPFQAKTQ
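NADH formation kinetics: reaction with 30 uM PGE2 and 1 mM NAD+ (final), 20 nM enzyme, Tris-HCl pH 8 with Tween 20, after 15 min compound preincubation at room temperature. Fluorescence change, last versus first of five reads.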
HttQ103 aggreg: reduces HttQ103-GFP aggregates in PC12 cells. AID 1688. actives 1.1% (n = 220,000). PC12 HttQ103-GFP aggregates, Acumen cytometry, 40 h. Potency, µM (top dose mostly 46.1 µM), usual class: inhibitors; active means well fitted curve in the direction sought with a large enough effect; inconclusive means small, poorly fitted or top-dose-only effect, or another doubt; inactive means no such curve, though single readings can be large; an effect the other way counts as inactive or inconclusive; further: nearly all actives have a fitted effect of over 60% in size
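Steps: seed 1500 PC12 HTTQ103-GFP cells/well; add tebufenozide, 100 nM final; add compound titration; add ATPLite reagent; quantify GFP aggregates by laser scanning cytometry.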
KDM4E inh: blocks human JMJD2E demethylase activity. B2RXH2. JMJD2E catalytic domain, FDH-coupled NADH fluorescence (FDH is formaldehyde dehydrogenase). Potency, µM (top dose mostly 57.1 µM), most hits filed as inhibitors. actives 1.6% (n = 230,000). AID 2147; further: nearly all actives have a fitted effect of over 50% in size
Target sequence (B2RXH2 1-337 limits assumed): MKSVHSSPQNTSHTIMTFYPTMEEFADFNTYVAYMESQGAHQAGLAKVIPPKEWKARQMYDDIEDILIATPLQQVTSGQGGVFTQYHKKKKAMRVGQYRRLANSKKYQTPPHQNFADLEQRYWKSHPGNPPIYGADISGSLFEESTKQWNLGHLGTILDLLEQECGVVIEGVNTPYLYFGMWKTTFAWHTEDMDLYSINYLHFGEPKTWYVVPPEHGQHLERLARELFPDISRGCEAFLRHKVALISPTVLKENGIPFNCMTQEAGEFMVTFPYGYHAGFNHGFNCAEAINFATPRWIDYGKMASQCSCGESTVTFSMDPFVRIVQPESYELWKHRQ
CBFb RUNX1 block: inhibitors of human CBF-beta and RUNX1 interaction; Q01196+Q13951; AlphaScreen CBFb-His/RUNX1-biotin binding, biochemical; Potency, µM (series often up to 59.8 µM), usual class: inhibitors; 230,000 tested, under 10 active; active means well fitted curve in the direction sought with a large enough effect; inconclusive means small, poorly fitted or top-dose-only effect, or another doubt; inactive means no such curve, though single readings can be large; an effect the other way counts as inactive or inconclusive
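AlphaScreen proximity signal reports loss of binding between His-tagged CBF-beta and biotin-labelled RUNX1, each at 30 nM. Proteins are pre-associated for 20 minutes, compounds added for 15 minutes, then beads for 90 minutes, all at ambient temperature.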
Each line names hits and unclear results; the compound was inactive in the other large screens. The list is not random: actives were taken first. Their share in the collection is about 9.8%. Unless noted, the call rests on the fitted dose curve; in most records, active means well fitted inhibition curve with a large enough effect (not every such curve was filed as active); inconclusive means small, poorly fitted or top-dose-only effect, or another doubt; inactive means no such curve, though single readings can be large or run the other way.

OCC(O)CN1CCCC1 (stereo not drawn)	none (no result: ALDH1A1 block, HPGD inh)
CCOC(=O)c1ccc(N2C(=O)CC(N3CCN(C(=O)c4ccco4)CC3)C2=O)cc1 (stereo not drawn)	ALDH1A1 block inconclusive
C=C1CCN(C(CC(C)C)C(=O)Nc2nc3ccc(Cl)cc3s2)S(=O)(=O)c2ccccc21 (stereo not drawn)	none (no result: ALDH1A1 block, HTT ATP protect, HPGD inh, HttQ103 aggreg, KDM4E inh)
Cc1ccccc1NC(=S)Nc1ccc2cn[nH]c2c1	ALDH1A1 block inconclusive, KDM4E inh inconclusive (no result: HPGD inh)
O=C(Nc1ccc(N2CCN(C(=O)c3ccccc3)CC2)cc1)c1ccc([N+](=O)[O-])o1	ALDH1A1 block 11µM, CBFb RUNX1 block inconclusive (no result: HPGD inh)
O=C1N/C(=C/c2ccc(N3CCOCC3)o2)C(=O)N1c1cccc(Cl)c1	ALDH1A1 block 17.8µM, HttQ103 aggreg inconclusive (no result: HPGD inh)
O=C(O)c1cc2c(s1)CCCC2	none
O=C(OCn1ncc(Cl)c(Cl)c1=O)c1ccc(F)cc1	ALDH1A1 block 1.1µM, HttQ103 aggreg inconclusive
CC1(C)CC(=O)C2=C(C1)OC(c1cccs1)C(C#N)=C2N (stereo not drawn)	ALDH1A1 block 11.2µM
CCC(=O)Nc1ccc(-n2nnnc2SCC(=O)NNC(=O)c2ccco2)cc1	none (no result: ALDH1A1 block, HPGD inh)
O=[N+]([O-])c1ccc(Cl)c(/C=N/n2c(-c3cccnc3)n[nH]c2=S)c1	ALDH1A1 block 7.9µM, HPGD inh 8.9µM
Cc1ccc(NC(=O)COC(=O)c2ccc([N+](=O)[O-])o2)cc1S(=O)(=O)N1CCCCC1	ALDH1A1 block 25µM (no result: HPGD inh)
CCC(=O)NC(c1cccs1)c1cc(Cl)c2cccnc2c1O (stereo not drawn)	none (no result: HPGD inh)
CN(CC(=O)O)S(=O)(=O)c1ccc2c(c1)NC(=O)CC(=O)N2	none (no result: HPGD inh)
Cc1cccc(N2C(=O)C3C4CC(=O)C(c5ccccc54)C3C2=O)c1C (stereo not drawn)	none (no result: HTT ATP protect, HPGD inh, HttQ103 aggreg)
COc1ccnc(CSC(N)=Nc2ccccc2OC)c1	ALDH1A1 block 25.1µM, HttQ103 aggreg inconclusive
CCOC(=O)C1=NOC(C(=O)NN(C)c2ncc(C(F)(F)F)cc2Cl)C1 (stereo not drawn)	none (no result: HPGD inh)
Cc1ccccc1Oc1cc(-n2ncc(Cl)c(Cl)c2=O)ncn1	ALDH1A1 block 1.6µM, HttQ103 aggreg inconclusive
Cc1cc(C)c(C#N)c(SCC(=O)c2cccs2)n1	ALDH1A1 block inconclusive, HPGD inh 16µM
COc1ccccc1OCC(=O)Nc1ccc2c(c1)C(=O)N(CC1CCCO1)C2=O (stereo not drawn)	ALDH1A1 block 4.5µM (no result: HPGD inh)
O=C1c2ccccc2C(=O)c2c1ccc(O)c2O	ALDH1A1 block inconclusive, HPGD inh 28µM, KDM4E inh 14µM, CBFb RUNX1 block inconclusive
C/C(=N/NC(=O)C1CCN(S(=O)(=O)c2ccc(C)cc2)CC1)c1cccc([N+](=O)[O-])c1	ALDH1A1 block inconclusive
O=C(NC(=S)NCc1cccnc1)c1ccccc1	none
Cc1cc(C(=O)CN2C(=O)CN(C)C2=O)c(C)n1-c1cccc(S(=O)(=O)N2CCOCC2)c1	ALDH1A1 block inconclusive, HTT ATP protect inconclusive (no result: HPGD inh)
O=[N+]([O-])c1ccc(N2CCN(C(=S)Nc3ccc(F)cc3F)CC2)cc1	ALDH1A1 block 11µM (no result: HPGD inh)
O=[N+]([O-])c1ccc(/C=N/n2c(C3CCCCC3)n[nH]c2=S)cc1	HPGD inh 4.5µM
Clc1ccccc1NN(Cc1ccncc1)c1ccccc1Cl	ALDH1A1 block inconclusive (no result: HttQ103 aggreg, KDM4E inh, CBFb RUNX1 block)
Cc1cc(C)c(S(=O)(=O)NCc2ccncc2)c(C)c1	HttQ103 aggreg 6.3µM
O=C(NCc1ccc(Cl)cc1)C1CCN(S(=O)(=O)c2ccccc2)CC1	ALDH1A1 block inconclusive, HTT ATP protect inconclusive (no result: HPGD inh)
CCCNC(=O)c1nnsc1S(=O)c1ccc(Cl)cc1 (stereo not drawn)	ALDH1A1 block 11µM, HttQ103 aggreg 11µM (no result: HPGD inh)
COc1ccc(C(=O)[C@H](Br)[C@H](Br)C(=O)O)cc1	ALDH1A1 block 0.28µM (no result: HttQ103 aggreg, KDM4E inh, CBFb RUNX1 block)
CCN(CC)c1ccc(NC(=O)CSc2nnc3nc(C)cc(C)n23)cc1	ALDH1A1 block inconclusive, HPGD inh 16µM
Cc1ccc(S(=O)(=O)N2CCOCC2)cc1NC(=O)COC(=O)CNC(=O)c1ccc(C(C)(C)C)cc1	ALDH1A1 block 7.9µM
O=C1OCC(CO)(CO)N=C1NNc1ccc(Cl)c(Cl)c1	none
CC1Cn2c(COc3ccccc3)nnc2S1 (stereo not drawn)	none
CC1=NN(c2ccc(C)cc2C)C(=O)C1C(c1ccccc1O)C1C(=O)N(c2ccc(C)cc2C)N=C1C (stereo not drawn)	none
C=C(C)C(=O)OCCO	none (no result: ALDH1A1 block, HTT ATP protect, HPGD inh, HttQ103 aggreg, KDM4E inh)
O=C(/C=C/Nc1ccccc1F)c1cccs1	ALDH1A1 block inconclusive
CC(=O)OC[C@H]1O[C@@H](CCO/N=C2/[C@H]3O[C@@H]3[C@@H](O)[C@H]3[C@H]2CCn2c(=O)n(-c4ccccc4)c(=O)n23)C=C[C@@H]1OC(C)=O	none (no result: HPGD inh, HttQ103 aggreg, KDM4E inh)
O=C(CCOc1ccccc1)OCC(=O)c1cc2ccccc2o1	HPGD inh 31.6µM
Nc1ccccc1S[C@@H](C[N+](=O)[O-])c1ccc2c(c1)OCO2	ALDH1A1 block 3.55µM, HPGD inh 3.16µM (no result: HttQ103 aggreg, KDM4E inh, CBFb RUNX1 block)
COCCCNC(=S)N/N=C/c1ccc(O)cc1	none (no result: HPGD inh)
COc1cccc(-c2nccc(NCc3cccs3)n2)c1	ALDH1A1 block inconclusive (no result: HPGD inh, HttQ103 aggreg, KDM4E inh, CBFb RUNX1 block)
COc1cccc(-n2nnnc2SCC(=O)Nc2ccc(C(C)=O)cc2)c1	none

Screening data deposited in PubChem by National Center for Advancing Translational Sciences (NCATS).
